# Source: PubChem
# Hits are enriched below; roughly 6.8% of the tested compounds scored in any of these assays.
# C diff HTS: blocks growth of Clostridium difficile; Clostridium difficile clinical isolate growth, OD600, 24 h; hits give low values; growth activity, negative = inhibition, % at 16 µg/mL (by protocol); 86,000 compounds, 0.25% hits;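 active means mean growth activity at or below -80% and every replicate also at or below -80%; inconclusive means mean at or below -80% but some replicate above -80%; inactive means mean growth activity above -80%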;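 further: 0% = DMSO wells and -100% = levofloxacin 16 µg/mL wells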
# T cruzi growth-1: T. cruzi proliferation inhibition | AID 624255 | 77,000 compounds, 5.9% hits | T. cruzi beta-gal in NIH3T3, GalScreen luminescence, 90 h | inhibition, % at 8.34 µM;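 active means mean inhibition above about 93%, with at least 55% of replicates each passing it, limit read from the data, passing the limit was not always enough; inconclusive means only one of those two conditions holds; inactive means neither condition holds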
# Pf Dd2 growth: P. falciparum Dd2 growth inhibition | SYBR Green, 72 h; hits give low values | activity change, % at 10 µM | 94,000 compounds, 2.3% hits | AID 1159554; in the data active means activity change below about -80%; inconclusive means no clear call, values can overlap the other calls
# T cruzi growth-2: Trypanosoma cruzi proliferation inhibition; T. cruzi beta-gal in NIH3T3, GalScreen luminescence, 90 h; 5,600 compounds, 72% hits; AID 651739; inhibition, % at 8.35 µM; shares compounds with T cruzi growth-1;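 active means mean replicate inhibition above about 95% and at least 55% of replicates individually reaching it, limit read from the data; inconclusive means only one of the two criteria is met; inactive means neither criterion is met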
# T cruzi growth-3: blocks T. cruzi growth in NIH3T3 host cells | inhibition, % at 2.09 µM | AID 651740 | T. cruzi beta-gal in NIH3T3, GalScreen luminescence, 90 h | shares compounds with T cruzi growth-1 | 5,600 compounds, 21% hits;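 active means mean inhibition above about 95%, with at least 55% of replicates also reaching it, limit read from the data; inconclusive means meets just one of the two conditions; inactive means meets neither condition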;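 further: plate controls were neutral control median for no effect and positive control median for full effect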
# NIH3T3 tox: cytotoxicity in mouse NIH/3T3 fibroblasts; shares compounds with T cruzi growth-1; NIH/3T3 viability, CellTiter-Glo ATP luminescence, 90 h; cytotoxicity (signal decrease), % at 8.35 µM; 5,600 compounds, 14% hits; AID 651742;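 active means mean signal decrease across replicates above about 35% based on untreated-well scatter, with enough replicates individually passing, limit read from the data; inconclusive means no rule stated though some were filed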;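 further: 0% = median of neutral control wells and 100% = median of positive control wells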
# 3T3 cytotox 2: cytotoxicity in mouse NIH/3T3 fibroblasts; shares compounds with T cruzi growth-1; NIH/3T3 viability, CellTiter-Glo ATP luminescence, 90 h; inhibition, % at 24.9 µM; 5,600 compounds, 56% hits; AID 651744;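 active means mean loss of cell viability signal at or above a set limit, and enough replicates individually reaching it; inconclusive means meets only the mean limit or only the replicate share; inactive means meets neither condition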;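 further: 0% = median of neutral control wells and 100% = median of positive control wells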
# Numbers without * were called inactive; ? = inconclusive; · = no result shown.
SMILES,C diff HTS,T cruzi growth-1,Pf Dd2 growth,T cruzi growth-2,T cruzi growth-3,NIH3T3 tox,3T3 cytotox 2
CC(C)CC#Cc1cnc2c(c1)C(=O)N([C@H](C)CO)C[C@@H](C)[C@H](CN(C)Cc1ccccc1F)O2,-13,?,-46,106*,58,17,76*
C[C@@H]1CN([C@H](C)CO)C(=O)Cc2cc(NS(C)(=O)=O)ccc2O[C@H]1CN(C)Cc1ccc(C(F)(F)F)cc1,2,52,8,·,·,·,·
C[C@H](NC(=O)[C@@H]1N[C@@H]2c3ccc(-c4ccc(C(=O)N(C)C)cc4)c(=O)n3C[C@@H]2[C@H]1CO)c1ccccc1,3,22,-7,·,·,·,·
O=C(C1CCCCC1)N1CC2(C1)[C@@H](c1ccccc1)[C@@H](CO)N2Cc1cncnc1,-4,·,-66,·,·,·,·
C/C=C/c1ccc([C@H]2[C@@H](CO)N3CCCCN(C(=O)C4CCCC4)C[C@@H]23)cc1,4,107*,-10,108*,86,1,5
CCC(=O)N1C[C@H](C)[C@H](OC)CN(C)C(=O)c2cc(NC(=O)CC(F)(F)F)ccc2OC[C@@H]1C,-5,·,-6,·,·,·,·
C[C@H]1CN([C@@H](C)CO)C(=O)c2cc(C#CC3CC3)cnc2O[C@@H]1CN(C)C(=O)Cc1ccccn1,·,35,8,·,·,·,·
CC(=O)N(C)C[C@@H]1Oc2cc(C3=CCCCC3)ccc2S(=O)(=O)N([C@H](C)CO)C[C@@H]1C,·,45,12,·,·,·,·
COc1ccc(C#Cc2ccc([C@H]3[C@H]4CN(Cc5ccccc5F)CCCCN4[C@H]3CO)cc2)cc1,0,5,-35,·,·,·,·
Cc1cc(C(=O)Nc2cccc3c2O[C@@H](CN(C)S(=O)(=O)c2cn(C)cn2)[C@H](C)CN([C@H](C)CO)C3=O)n(C)n1,·,85,-25,·,·,·,·
C[C@H]1CN([C@@H](C)CO)C(=O)c2cc(/C=C/c3ccccc3)cnc2O[C@@H]1CN(C)S(=O)(=O)c1ccccc1,-6,127*,-62,106*,67,5,?
C[C@@H]1CN([C@H](C)CO)C(=O)CCCn2cc(nn2)CO[C@@H]1CN(C)C(=O)Nc1cccc(F)c1,1,11,9,·,·,·,·
CCNC(=O)C[C@@H]1CC[C@H]2[C@@H](COc3ccc(NC(=O)c4cscn4)cc3C(=O)N2C)O1,0,8,-6,·,·,·,·
O=C([C@@H]1[C@@H](CO)[C@@H]2Cn3c(ccc(C4=CCCC4)c3=O)[C@@H]2N1Cc1nccs1)N1CCOCC1,7,-6,·,·,·,·,·
CCCC#Cc1ccc([C@@H]2[C@H](C#N)N(C(=O)C3CCCC3)[C@H]2CO)cc1,21,99*,-54,98*,106*,26,78*
C[C@H]1CN([C@@H](C)CO)S(=O)(=O)c2ccc(-c3ccc(C#N)cc3)cc2O[C@@H]1CN(C)C(=O)Nc1cc(F)ccc1F,6,108*,-60,92,41,32,75*
CC(=O)N1[C@H](CO)[C@H](c2ccccc2)[C@H]1CN(CC1CCC1)C(=O)CN(C)C,-8,101*,0,?,0,-23,-13
C[C@H](CO)N1C[C@H](C)[C@H](CN(C)C(=O)Nc2ccccc2)OCc2ccccc2-c2c(n(C)c3ccccc23)C1=O,·,49,-14,·,·,·,·
COCC(=O)N1CCCCN2[C@H](CO)[C@H](c3ccc(-c4ccc(C)cc4)cc3)[C@H]2C1,-8,102*,0,78,-4,-7,29*
CN(C)CC(=O)Nc1ccc2c(c1)[C@@H]1C[C@H](CC(=O)N(C)C)O[C@@H](CO)[C@@H]1O2,-2,5,12,·,·,·,·
O=S(=O)(c1cccs1)N1CCCCN2[C@H](C1)[C@H](c1ccc(Br)cc1)[C@@H]2CO,12,109*,-17,100*,23,11,2
O=C(Cc1ccccn1)NCC[C@@H]1CC[C@H](NC(=O)CN2CCOCC2)[C@@H](CO)O1,0,·,12,·,·,·,·
CC(C)NC(=O)Nc1ccc2c(c1)C(=O)N([C@@H](C)CO)C[C@H](C)[C@@H](CN(C)C(=O)NC1CCCCC1)OCCCC[C@H](C)O2,-5,14,-31,·,·,·,·
COc1ccc(S(=O)(=O)Nc2cccc3c2O[C@@H](CN(C)S(=O)(=O)c2cccs2)[C@H](C)CN([C@@H](C)CO)C3=O)cc1,0,15,-27,·,·,·,·
CC(C)C#Cc1ccc2c(c1)O[C@@H](CN(C)C(=O)c1ccccc1)[C@H](C)CN([C@H](C)CO)S2(=O)=O,-8,99*,-76,104*,46,46*,39*
SMILES,C diff HTS,T cruzi growth-1,Pf Dd2 growth,T cruzi growth-2,T cruzi growth-3,NIH3T3 tox,3T3 cytotox 2
O=C(C[C@H]1CC[C@H]2[C@@H](COC[C@@H](O)CN2C(=O)Nc2cccc(Cl)c2)O1)N1CCCCC1,25,13,6,·,·,·,·
CN(C)c1ccc2c(c1)[C@@H]1C[C@H](CC(=O)NCC3CC3)O[C@@H](CO)[C@@H]1O2,5,31,5,·,·,·,·
COc1ccc(-c2ccc([C@H]3[C@@H](CO)N4C(=O)CN(C(=O)NC(C)C)C[C@H]34)cc2)cc1,-1,·,-46,·,·,·,·
O=C(CN1CCOCC1)NCC[C@H]1CC[C@@H](NS(=O)(=O)c2ccc(F)cc2)[C@H](CO)O1,·,60,5,·,·,·,·
O=C(C[C@H]1CC[C@H](NS(=O)(=O)c2ccc(F)cc2)[C@H](CO)O1)NCc1ccc(Cl)c(Cl)c1,·,-57,3,·,·,·,·
C[C@@H]1CCCCO[C@@H](CN(C)CC2CCCCC2)[C@H](C)CN([C@@H](C)CO)C(=O)c2cc(NS(=O)(=O)c3ccc(Cl)cc3)ccc2O1,6,102*,-36,105*,94,26,106*
O=C(C[C@@H]1CC[C@H]2[C@@H](COC[C@@H](O)CN2C(=O)c2ccccc2F)O1)N1CCCCC1,·,9,15,·,·,·,·
CO[C@@H]1CN(C)C(=O)c2cc(NC(=O)C3CC3)ccc2OC[C@H](C)N(Cc2cccc(F)c2)C[C@H]1C,·,99*,-74,?,38,-2,0
COc1cccc(C#Cc2ccc([C@@H]3[C@@H](C#N)N(C(=O)c4ccccn4)[C@@H]3CO)cc2)c1,8,108*,-28,108*,78,1,-32
COCC#Cc1cnc2c(c1)C(=O)N([C@@H](C)CO)C[C@H](C)[C@H](CN(C)C)O2,-5,-8,59,·,·,·,·
